Measurements published in PubChem BioAssay (EPA / NIEHS).
Activity calls are given as the source filed them. The calls were made as follows: active = hit-call score of the fitted dose curve at least 0.9, where 1 is the maximum; inactive = score below 0.9.

Read-out: catalase (CAT), CAT (gene 847)
Test: LTEA_HepaRG_CAT: Life Technologies and Expression Analysis (LTEA) Assay for catalase (CAT) using HepaRG (AID 2283452)
Conditions: mRNA level, 48 h; actives raise or lower the signal
How it was run: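 Differentiated HepaRG cells in serum-free induction medium were dosed 48 h in duplicate, eight half-log concentrations from 100 uM in 0.5% DMSO. Transcript measured by TaqMan qRT-PCR, normalised to ACTB/GAPDH/POLR2A, fitted bidirectionally against DMSO.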

SMILES	AC50	outcome
CCOP(=S)(Oc1cnc(C(C)(C)C)nc1)OC(C)C (stereo not given)	5.63 µM (active)	–
CNC(=O)ON=C(C)SC	–	inactive
CNc1cnn(-c2cccc(C(F)(F)F)c2)c(=O)c1Cl	–	inactive
CCCSP(=O)(OCC)Oc1ccc(Br)cc1Cl (stereo not given)	–	inactive
CON=C(C(=O)OC)c1ccccc1CON=C(C)c1cccc(C(F)(F)F)c1	–	inactive
CCNc1nc(Cl)nc(NC(C)(C)C#N)n1	–	inactive
CCOP(=S)(OCC)OC(Cl)C(Cl)(Cl)Cl (stereo not given)	–	inactive
CC1(C(=O)Nc2ccc(O)c(Cl)c2Cl)CCCCC1	–	inactive
CN(C)[C@@H]1C(=O)C(C(N)=O)=C(O)[C@@]2(O)C(=O)C3=C(O)c4c(O)cccc4[C@@](C)(O)[C@H]3[C@H](O)[C@@H]12	–	inactive
COP(=O)(NC(C)=O)SC (stereo not given)	–	inactive
